Assay outcomes (PubChem BioAssay)
FLuc modulator = inhibits or activates purified firefly luciferase, miR-21 counter-screen; P08659; purified FLuc, Km substrates, luminescence inhibition; Potency, µM (titrated, usually from 57.5 µM), actives largely listed as inhibitors; hit rate 6.9% among 360,000; AID 588342; note: nearly all actives have a fitted effect of over 55% in size
Target sequence (P08659 whole entry, looked up): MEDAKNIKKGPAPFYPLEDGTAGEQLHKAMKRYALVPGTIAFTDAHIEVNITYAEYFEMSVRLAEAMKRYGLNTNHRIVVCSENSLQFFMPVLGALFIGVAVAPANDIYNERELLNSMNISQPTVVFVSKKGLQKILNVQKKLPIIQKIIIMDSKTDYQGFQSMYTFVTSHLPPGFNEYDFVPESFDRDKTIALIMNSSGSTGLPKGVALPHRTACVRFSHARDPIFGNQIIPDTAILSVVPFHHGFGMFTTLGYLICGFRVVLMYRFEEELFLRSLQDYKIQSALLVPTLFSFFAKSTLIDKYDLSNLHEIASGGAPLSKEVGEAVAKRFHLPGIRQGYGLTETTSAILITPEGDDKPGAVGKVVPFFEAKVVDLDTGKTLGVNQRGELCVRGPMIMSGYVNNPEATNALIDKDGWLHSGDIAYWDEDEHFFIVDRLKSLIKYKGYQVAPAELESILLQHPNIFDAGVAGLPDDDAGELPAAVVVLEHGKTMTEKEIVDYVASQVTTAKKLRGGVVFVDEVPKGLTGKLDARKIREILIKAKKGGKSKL
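Purified P. pyralis luciferase (10nM final) with 10uM D-luciferin and 10uM ATP (Km levels) in 50mM Tris acetate pH 7.5, 10mM Mg acetate, 0.01% Tween-20, 0.05% BSA; qHTS 6-point titration, ~60 µM downward; luminescence read.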
NPC1 prom act = activates the NPC1 promoter; Huh7 NPC1 promoter luciferase reporter, 24 h; Potency, µM (doses to about 9.22 µM), usual class: activators; hit rate 2.4% among 320,000; AID 485313; note: nearly all actives have a fitted effect of over 60% in size
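Luminescence read-out of NPC1 promoter-driven luciferase in stably transfected Huh7 cells; compounds delivered in DMSO and left 24 h at 37C, 5% CO2, qHTS titration format.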
SMN2 splice enh = enhancers of SMN2 splice variant expression. HEK293 SMN2-luciferase splicing reporter, luminescence, 30-36 h. Potency, µM (titrated, usually from 46.1 µM), hits mostly activators. hit rate 2.8% among 210,000; note: nearly all actives have a fitted effect of over 55% in size
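HEK293 cells carry an SMN2 minigene-luciferase reporter in which exon 7 inclusion puts luciferase in frame. Cells were seeded at 2000 cells/well, attached for 10-12 hours, then exposed to compounds for 30-36 hours at 37C before ONE-Glo luminescence.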
uPA generation = inhibitors of cell surface uPA generation; cell surface uPA generation assay, qHTS; Potency, µM (top dose mostly 38.3 µM), most hits filed as inhibitors; hit rate 0.31% among 330,000; active = well fitted inhibition curve with a large enough effect; inconclusive = small, poorly fitted or top-dose-only effect; inactive = no such curve, though single readings can be large or run the other way; tested in mouse RAW 264.7 cells; note: nearly all actives have a fitted effect of over 55% in size
ELG1 genotox = genotoxicity induction in ELG1-luciferase HEK293T cells; hit rate 1.3% among 330,000; Potency, µM (top dose mostly 46 µM), hits mostly activators; HEK293T ELG1-luciferase reporter, luminescence, 16 h; note: nearly all actives have a fitted effect of over 60% in size
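HEK293T cells expressing luciferase-tagged ELG1 were treated with compound or DMSO for 16 hr at 37°C. Luciferase activity was then read after 30 min with ONE-Glo at room temperature; rising signal flags genetic stress.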
Rab9 prom act = activates the Rab9 promoter. hit rate 2.8% among 320,000. Potency, µM (top dose mostly 9.22 µM), most hits filed as activators. Huh7 Rab9 promoter-luciferase reporter, luminescence, 24 h; note: nearly all actives have a fitted effect of over 60% in size
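Luminescence from Amplite-detected luciferase (10 minutes, ambient) reports Rab9 promoter activation. Before that, stable Rab9-luciferase Huh7 cells (1500/well, reduced-serum OP-MEM I plus 10% FBS) were exposed to compound for 24 hours at 37C.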
A number is an active result; [ ] = another dose, or the depositor's remark. An excerpt weighted towards active compounds, which were near 7.3% of everything screened. Unless noted, calls come from the whole dose curve; as a rule, active = well fitted curve in the direction sought with a large enough effect; inconclusive = small, poorly fitted or top-dose-only effect, or another doubt; inactive = no such curve, though single readings can be large; an effect the other way counts as inactive or inconclusive.

For N#C/C(=C\Nc1ccccc1O)c1nc2ccccc2o1 the results were FLuc modulator 19µM, NPC1 prom act inactive, SMN2 splice enh inactive[1.84 µM], uPA generation inactive, ELG1 genotox inactive and Rab9 prom act inactive.
CCOC(=O)c1ccc2ncc(-c3ccccc3)nc2c1 was read as FLuc modulator 5.36µM, NPC1 prom act 3.16µM, SMN2 splice enh inactive, uPA generation inactive, ELG1 genotox 10.3µM and Rab9 prom act 3.55µM.
`CSc1ncc(Cl)c(C(=O)N(C)c2ccccc2)n1` gave FLuc modulator inactive and SMN2 splice enh inactive.
`COc1ccc(CCC(=O)Nc2ncc(C)s2)cc1OC` gave FLuc modulator inactive, NPC1 prom act inactive, uPA generation inactive, ELG1 genotox inactive and Rab9 prom act inactive.
Screening CCOC(=O)C1CCN(C(=O)CNC(=O)c2nn(-c3ccc(OC)c(OC)c3)c(=O)c3ccccc23)CC1 returned FLuc modulator 4.8µM, NPC1 prom act inactive, uPA generation inactive, ELG1 genotox inactive and Rab9 prom act inactive.
Screening Cc1ccc(-c2cnn3c(N4CCOCC4)cc(C)nc23)cc1 returned FLuc modulator 0.48µM, NPC1 prom act inactive, uPA generation inactive, ELG1 genotox inconclusive and Rab9 prom act inactive.
N/C(=N\OC(=O)COc1ccccc1Cl)c1ccc(Cl)cc1 was read as FLuc modulator inconclusive, NPC1 prom act inactive, SMN2 splice enh inconclusive, uPA generation inactive, ELG1 genotox inconclusive and Rab9 prom act inactive.
For O=C(Nc1ccc(N2CCCCC2)c(Cl)c1)c1ccc2c(c1)OCCO2 the results were FLuc modulator 5.4µM, NPC1 prom act inactive, SMN2 splice enh inactive, uPA generation inactive, ELG1 genotox inconclusive and Rab9 prom act inactive.
COc1cc(/C=N/NC(=O)Cc2csc(N3CCOCC3)n2)cc(OC)c1O was read as FLuc modulator 15.1µM, NPC1 prom act inactive, SMN2 splice enh inactive, uPA generation inconclusive, ELG1 genotox inactive and Rab9 prom act inactive.
For CCCCCn1cc2c(c1-c1ccc(Cl)cc1)c(=O)n(C)c(=O)n2C the results were FLuc modulator inactive and SMN2 splice enh inactive.
For CCn1cc(Cl)c(C(=O)Nc2ccccc2C(N)=O)n1 the results were FLuc modulator inactive, NPC1 prom act inactive, SMN2 splice enh inactive, uPA generation inactive, ELG1 genotox inactive and Rab9 prom act inactive.
Screening Cc1nc(N)sc1N=Nc1ccc(Br)cc1 returned FLuc modulator 4.26µM, NPC1 prom act 2.24µM, SMN2 splice enh inconclusive, ELG1 genotox inconclusive and Rab9 prom act 1.26µM.
CC1(C)CC(NC(=O)c2ccccc2F)CC(C)(C)N1 was read as FLuc modulator inactive, NPC1 prom act inactive, uPA generation inactive, ELG1 genotox inactive and Rab9 prom act inactive.
`CC(=O)Nc1sc(NC(=O)c2ccccc2)nc1-c1cccs1` gave FLuc modulator inactive, NPC1 prom act inactive, SMN2 splice enh inactive, uPA generation inactive, ELG1 genotox inactive and Rab9 prom act inactive.
O=C(Nc1cccc(Cl)c1)c1cc(S(=O)(=O)N2CCCc3ccccc32)ccc1F was read as FLuc modulator inactive.
For CCC/C(=N\NC(=O)c1csc(C)c1C)c1cccs1 the results were FLuc modulator 4.78µM, NPC1 prom act inconclusive, SMN2 splice enh 15.8µM, uPA generation inactive, ELG1 genotox 10.3µM and Rab9 prom act 3.16µM.
`CCOc1ccc2nc(N3CCCC(C(=O)N4CCN(CC)CC4)C3)sc2c1` (configuration not stated) gave FLuc modulator 21µM, NPC1 prom act inconclusive, SMN2 splice enh inconclusive, uPA generation inconclusive, ELG1 genotox inactive and Rab9 prom act inconclusive.
For O=C(Nc1ccc(Nc2ccccc2)cc1)c1ccccc1 the results were uPA generation inactive.
For Cc1[nH]n(-c2ccccc2)c(=O)c1/C=N/NC(=O)COc1ccccc1[N+](=O)[O-] the results were FLuc modulator 21µM, NPC1 prom act inactive, SMN2 splice enh inactive, uPA generation inconclusive, ELG1 genotox inactive and Rab9 prom act inactive.
Screening CNc1ccc(-c2nc(-c3ccncc3)no2)cc1[N+](=O)[O-] returned FLuc modulator inactive.
Screening CCOC(=O)C(=O)N1CCN(c2cc3c(cc2[N+](=O)[O-])n(C)c(=O)n3C)CC1 returned FLuc modulator inactive, NPC1 prom act inactive, SMN2 splice enh inactive, uPA generation inactive, ELG1 genotox inactive and Rab9 prom act inactive.
O=C(NC(=S)Nc1ccc(F)cc1)c1ccc2c(c1)OCCO2 was read as FLuc modulator 1.9µM, NPC1 prom act 0.631µM, SMN2 splice enh inconclusive, uPA generation inconclusive, ELG1 genotox inconclusive and Rab9 prom act 0.501µM.
O=C(CCN1C(=O)c2ccccc2C1=O)Nc1ccc(-c2nc3ccccc3o2)cc1 was read as FLuc modulator inactive, NPC1 prom act 2.2µM, SMN2 splice enh 8.9µM, uPA generation inactive, ELG1 genotox 1.5µM and Rab9 prom act 1.4µM.
Screening CCOC(=O)c1cc(-c2ccccc2)n(CC(=O)Nc2ccc(CC)cc2)c1C returned FLuc modulator inactive.
`Cn1c(NC(=O)c2cccc(Cn3cc(Cl)cn3)c2)nc2ccccc21` gave FLuc modulator 19µM, NPC1 prom act 2.2µM, SMN2 splice enh 13µM, uPA generation inactive, ELG1 genotox 10µM and Rab9 prom act 2.2µM.
Screening COc1cccc(Cn2c(=O)n(CC3CCC(C(=O)N4CCOCC4)CC3)c(=O)c3sccc32)c1 (configuration not stated) returned FLuc modulator inactive.
`CCOC(=O)C1CCCN(C(=O)CCc2nnc(-c3ccc(C(C)=O)s3)o2)C1` (configuration not stated) gave FLuc modulator 10.7µM, NPC1 prom act 2.51µM, uPA generation inactive, ELG1 genotox 18.3µM and Rab9 prom act 0.794µM.
Screening CCCCc1ccc(CC(=O)O)cc1 returned FLuc modulator inactive, NPC1 prom act inactive, SMN2 splice enh inactive, uPA generation inactive, ELG1 genotox inactive and Rab9 prom act inactive.
For COc1ccc(N2CCN(CCCNC(=O)c3ccc4nc(N5CCCCC5)sc4c3)CC2)cc1 the results were FLuc modulator inconclusive and SMN2 splice enh 0.79µM.
For CSc1cccc(NC(=O)Nc2ccccc2OCc2cc(=O)n3cc(C)ccc3n2)c1 the results were FLuc modulator 3µM.
Screening Cc1ccc2c(=O)cc(C(=O)Nc3nnc(C)s3)oc2c1 returned FLuc modulator inactive and SMN2 splice enh inactive.
For O=C(NCCO)c1ccc2c3n(nc2c1)-c1ccccc1CO3 the results were FLuc modulator 2.1µM, NPC1 prom act 0.5µM, uPA generation 2.8µM, ELG1 genotox inconclusive and Rab9 prom act 2.8µM.
